Source: the supplement of paper PMC10849652
About 7,900 targets were measured; listed, in parts, are those with a hit and a random draw of the rest. About 0.6% of all pairs of compound and target were hits. A number with no mark means an inactive call.

Sequence of UniProt Q16795 (Q16795 whole entry, looked up): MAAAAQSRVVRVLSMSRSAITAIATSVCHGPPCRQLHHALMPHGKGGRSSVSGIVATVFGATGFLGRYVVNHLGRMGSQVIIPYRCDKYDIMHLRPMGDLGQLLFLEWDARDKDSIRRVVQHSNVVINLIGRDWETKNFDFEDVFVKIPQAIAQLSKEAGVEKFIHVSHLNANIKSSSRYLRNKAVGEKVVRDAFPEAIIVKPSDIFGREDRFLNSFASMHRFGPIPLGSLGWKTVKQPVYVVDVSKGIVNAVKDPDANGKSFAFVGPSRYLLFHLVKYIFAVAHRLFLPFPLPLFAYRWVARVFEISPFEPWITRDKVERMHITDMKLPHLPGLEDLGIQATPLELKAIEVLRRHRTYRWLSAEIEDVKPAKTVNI
Sequence of UniProt P56556 (P56556 whole entry, looked up): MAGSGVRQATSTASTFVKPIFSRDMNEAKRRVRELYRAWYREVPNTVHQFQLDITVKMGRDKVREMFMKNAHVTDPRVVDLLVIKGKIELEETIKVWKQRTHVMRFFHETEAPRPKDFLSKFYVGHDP
Sequence of UniProt O15118 (O15118 whole entry, looked up): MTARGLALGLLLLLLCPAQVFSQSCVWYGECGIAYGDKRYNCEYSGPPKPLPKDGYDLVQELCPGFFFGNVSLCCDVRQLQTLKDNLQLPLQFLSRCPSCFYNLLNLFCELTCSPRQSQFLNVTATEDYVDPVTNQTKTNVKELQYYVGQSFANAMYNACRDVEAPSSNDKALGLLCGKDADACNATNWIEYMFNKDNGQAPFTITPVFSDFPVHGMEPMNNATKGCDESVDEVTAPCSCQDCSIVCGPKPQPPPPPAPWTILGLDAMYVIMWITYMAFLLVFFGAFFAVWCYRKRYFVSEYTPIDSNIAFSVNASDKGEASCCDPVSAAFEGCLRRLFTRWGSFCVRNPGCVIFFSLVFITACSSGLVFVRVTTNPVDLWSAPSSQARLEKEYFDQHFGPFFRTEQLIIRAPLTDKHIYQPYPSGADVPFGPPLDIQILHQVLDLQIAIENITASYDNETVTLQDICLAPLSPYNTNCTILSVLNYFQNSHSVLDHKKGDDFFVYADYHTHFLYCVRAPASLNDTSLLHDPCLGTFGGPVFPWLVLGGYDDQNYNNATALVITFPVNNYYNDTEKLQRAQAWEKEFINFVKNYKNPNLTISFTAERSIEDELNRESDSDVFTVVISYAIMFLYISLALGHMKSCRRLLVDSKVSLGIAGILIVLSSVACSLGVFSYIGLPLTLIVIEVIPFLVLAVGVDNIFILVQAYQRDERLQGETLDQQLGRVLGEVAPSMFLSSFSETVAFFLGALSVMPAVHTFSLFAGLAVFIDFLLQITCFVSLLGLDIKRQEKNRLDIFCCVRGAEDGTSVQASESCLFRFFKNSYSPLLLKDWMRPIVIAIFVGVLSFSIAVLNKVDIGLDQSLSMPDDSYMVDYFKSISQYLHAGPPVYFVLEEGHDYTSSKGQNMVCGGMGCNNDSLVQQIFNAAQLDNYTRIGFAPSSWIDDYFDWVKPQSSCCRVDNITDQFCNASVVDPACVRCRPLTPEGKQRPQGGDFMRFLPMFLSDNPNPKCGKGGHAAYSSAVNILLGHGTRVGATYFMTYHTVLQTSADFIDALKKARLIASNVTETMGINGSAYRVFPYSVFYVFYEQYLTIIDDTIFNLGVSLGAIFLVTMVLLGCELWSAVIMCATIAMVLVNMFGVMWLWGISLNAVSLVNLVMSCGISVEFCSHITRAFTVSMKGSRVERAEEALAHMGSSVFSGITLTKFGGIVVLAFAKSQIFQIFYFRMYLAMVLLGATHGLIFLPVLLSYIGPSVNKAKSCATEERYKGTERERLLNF
Sequence of UniProt P30419 (P30419 whole entry, looked up): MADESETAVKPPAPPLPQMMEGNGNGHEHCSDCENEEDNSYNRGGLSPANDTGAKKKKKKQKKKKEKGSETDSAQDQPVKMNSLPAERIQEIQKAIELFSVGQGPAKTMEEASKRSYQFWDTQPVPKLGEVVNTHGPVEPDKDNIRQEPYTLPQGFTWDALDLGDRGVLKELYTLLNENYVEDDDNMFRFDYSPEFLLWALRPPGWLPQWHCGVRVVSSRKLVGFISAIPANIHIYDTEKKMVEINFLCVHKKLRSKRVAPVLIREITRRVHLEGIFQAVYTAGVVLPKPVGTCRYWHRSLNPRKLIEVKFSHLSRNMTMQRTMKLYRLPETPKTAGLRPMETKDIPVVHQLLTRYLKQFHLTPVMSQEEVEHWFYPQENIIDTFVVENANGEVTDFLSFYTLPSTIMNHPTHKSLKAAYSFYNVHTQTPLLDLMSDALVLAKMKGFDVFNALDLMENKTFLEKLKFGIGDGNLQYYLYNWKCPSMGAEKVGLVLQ
Sequence of UniProt Q9BZQ8 (Q9BZQ8 whole entry, looked up): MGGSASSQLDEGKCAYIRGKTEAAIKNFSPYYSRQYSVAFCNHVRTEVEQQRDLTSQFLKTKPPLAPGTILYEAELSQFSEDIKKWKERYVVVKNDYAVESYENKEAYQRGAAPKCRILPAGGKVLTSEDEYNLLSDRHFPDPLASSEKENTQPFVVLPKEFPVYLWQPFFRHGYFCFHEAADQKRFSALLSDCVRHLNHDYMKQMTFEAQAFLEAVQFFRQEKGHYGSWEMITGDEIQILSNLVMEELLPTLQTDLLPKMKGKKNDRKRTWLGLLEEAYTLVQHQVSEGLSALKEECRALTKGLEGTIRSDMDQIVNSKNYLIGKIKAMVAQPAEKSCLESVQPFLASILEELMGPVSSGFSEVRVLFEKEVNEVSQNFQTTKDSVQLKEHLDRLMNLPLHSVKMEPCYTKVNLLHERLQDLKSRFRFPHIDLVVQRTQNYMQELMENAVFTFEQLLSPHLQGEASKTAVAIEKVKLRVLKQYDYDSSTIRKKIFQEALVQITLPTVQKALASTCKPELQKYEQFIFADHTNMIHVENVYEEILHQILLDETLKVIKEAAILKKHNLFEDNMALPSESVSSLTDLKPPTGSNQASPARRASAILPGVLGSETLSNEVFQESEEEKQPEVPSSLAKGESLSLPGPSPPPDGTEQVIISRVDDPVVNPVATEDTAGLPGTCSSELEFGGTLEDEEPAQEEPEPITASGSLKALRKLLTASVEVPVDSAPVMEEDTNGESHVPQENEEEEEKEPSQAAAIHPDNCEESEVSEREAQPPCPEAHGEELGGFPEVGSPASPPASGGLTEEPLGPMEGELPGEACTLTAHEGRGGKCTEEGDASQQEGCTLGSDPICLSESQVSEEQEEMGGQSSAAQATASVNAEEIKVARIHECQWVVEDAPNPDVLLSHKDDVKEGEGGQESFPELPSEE
Sequence of UniProt Q9H3P2 (Q9H3P2 whole entry, looked up): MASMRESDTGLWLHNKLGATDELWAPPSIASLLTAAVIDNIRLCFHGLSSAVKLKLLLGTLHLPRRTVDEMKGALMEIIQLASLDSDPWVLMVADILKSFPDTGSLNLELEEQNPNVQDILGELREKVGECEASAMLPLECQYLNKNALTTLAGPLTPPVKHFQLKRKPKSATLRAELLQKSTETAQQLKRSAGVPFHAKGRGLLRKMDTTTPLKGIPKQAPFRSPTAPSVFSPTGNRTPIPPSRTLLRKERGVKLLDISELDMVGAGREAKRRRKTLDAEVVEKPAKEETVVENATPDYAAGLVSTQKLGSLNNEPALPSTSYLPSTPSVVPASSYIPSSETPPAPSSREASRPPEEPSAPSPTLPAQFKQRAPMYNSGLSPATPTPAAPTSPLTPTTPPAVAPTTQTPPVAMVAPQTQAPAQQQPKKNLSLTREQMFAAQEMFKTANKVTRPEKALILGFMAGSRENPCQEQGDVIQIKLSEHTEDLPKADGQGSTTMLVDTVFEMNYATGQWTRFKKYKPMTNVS
Sequence of UniProt Q12986 (Q12986 whole entry, looked up): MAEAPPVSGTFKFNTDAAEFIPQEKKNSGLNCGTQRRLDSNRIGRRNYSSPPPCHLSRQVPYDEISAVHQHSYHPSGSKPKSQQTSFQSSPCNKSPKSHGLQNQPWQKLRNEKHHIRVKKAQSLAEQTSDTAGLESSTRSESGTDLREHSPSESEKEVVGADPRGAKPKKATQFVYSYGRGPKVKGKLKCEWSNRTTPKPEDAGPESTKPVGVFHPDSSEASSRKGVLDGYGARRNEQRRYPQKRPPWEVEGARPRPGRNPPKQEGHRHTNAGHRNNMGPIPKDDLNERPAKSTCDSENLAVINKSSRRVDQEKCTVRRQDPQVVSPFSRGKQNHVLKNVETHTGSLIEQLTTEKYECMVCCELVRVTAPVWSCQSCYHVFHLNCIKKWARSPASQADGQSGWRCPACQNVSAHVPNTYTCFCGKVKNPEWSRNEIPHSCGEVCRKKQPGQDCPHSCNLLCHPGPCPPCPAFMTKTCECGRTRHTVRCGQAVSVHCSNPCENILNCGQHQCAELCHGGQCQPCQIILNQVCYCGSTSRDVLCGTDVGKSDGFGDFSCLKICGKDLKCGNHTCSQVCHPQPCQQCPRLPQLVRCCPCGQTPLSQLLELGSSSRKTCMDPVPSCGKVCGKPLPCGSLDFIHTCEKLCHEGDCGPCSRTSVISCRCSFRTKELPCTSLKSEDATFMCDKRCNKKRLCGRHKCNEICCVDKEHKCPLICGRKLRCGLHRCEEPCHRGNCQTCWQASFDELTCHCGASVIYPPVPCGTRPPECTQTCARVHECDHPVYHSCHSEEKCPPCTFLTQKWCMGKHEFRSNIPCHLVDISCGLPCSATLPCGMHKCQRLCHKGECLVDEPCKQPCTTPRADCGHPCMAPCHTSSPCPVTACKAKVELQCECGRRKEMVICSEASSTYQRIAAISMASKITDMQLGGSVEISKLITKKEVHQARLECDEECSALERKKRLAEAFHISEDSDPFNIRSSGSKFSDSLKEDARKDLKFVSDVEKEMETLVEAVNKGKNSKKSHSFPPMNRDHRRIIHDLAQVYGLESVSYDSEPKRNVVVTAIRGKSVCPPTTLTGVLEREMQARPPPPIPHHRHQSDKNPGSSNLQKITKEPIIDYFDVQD
Sequence of UniProt Q9UI09 (Q9UI09 whole entry, looked up): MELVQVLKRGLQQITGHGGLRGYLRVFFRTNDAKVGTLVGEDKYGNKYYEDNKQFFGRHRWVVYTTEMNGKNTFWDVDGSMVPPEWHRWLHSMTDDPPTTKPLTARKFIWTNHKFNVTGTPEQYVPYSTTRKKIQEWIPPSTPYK

These targets were tested with CC(C)(C)Cn1c(N)nc2ccc(-c3[nH]c(C(C)(C)C)nc3-c3ccc(F)cc3)nc21 [ralimetinib] (assay: log2 fold change, soluble protein after heating vs DMSO (PISA); higher = thermal stabilisation; K562 cells, 10 uM, 30 min; active = over 0.2 and 3.5 SD of the protein, either way, in both replicates (recomputed)).
Method in brief: (§1)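 K562 cells at 2×10^6 cells/mL were given 10 μM compound for 30 min. Aliquots then went through 3 min of heating across 48°C-58°C, were pooled, and were extracted in PBS with 0.5% NP-40 at 4°C, and the supernatant after 21,000xg for 90 min was quantified by TMTpro 16plex LC-MS/MS with channel sums equalised. Thermal stability relative to control samples, from duplicates, is given as log2 fold change.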
NDUFA6 (UniProt P56556) gave a log2 fold change of -0.046.
MORF4L2 (UniProt Q15014) showed a log2 fold change of -0.01.
For NOL7 (UniProt Q9UMY1), the log2 fold change was 0.041.
NELFA (UniProt Q9H3P2) was tested, and the log2 fold change was 0.02.
NHLRC2 (UniProt Q8NBF2) was tested, and the log2 fold change was -0.122.
With MRPS25 (UniProt P82663) the log2 fold change was -0.007.
MINK1 (UniProt Q8N4C8) was tested, and the log2 fold change was -0.081.
For OSBPL8 (UniProt Q9BZF1), the log2 fold change was 0.199.
For NDUFA9 (UniProt Q16795), the log2 fold change was -0.011.
NTMT1 (UniProt Q9BV86) gave a log2 fold change of -0.02.
For NFATC3 (UniProt Q12968), the log2 fold change was 0.386 (active).
With NAA11 (UniProt Q9BSU3) the log2 fold change was -0.024.
NUDT1 (UniProt P36639) was tested, and the log2 fold change was 1.69 (active).
MRPS18B (UniProt Q9Y676) gave a log2 fold change of -0.022.
With NOP56 (UniProt O00567) the log2 fold change was 0.082.
MRPS15 (UniProt P82914) showed a log2 fold change of 0.014.
Work on MXRA7 (UniProt P84157) yielded a log2 fold change of -0.012.
NPC1 (UniProt O15118) gave a log2 fold change of -0.041.
NUCKS1 (UniProt Q9H1E3) was tested, and the log2 fold change was -0.054.
For NCAPG (UniProt Q9BPX3), the log2 fold change was 0.038.
NDUFB7 (UniProt P17568) showed a log2 fold change of 0.079.
For NACC1 (UniProt Q96RE7), the log2 fold change was -0.017.
Work on NDUFS8 (UniProt O00217) yielded a log2 fold change of -0.083.
In the case of NCL (UniProt P19338), the log2 fold change is reported as 0.166.
In the case of NOB1 (UniProt Q9ULX3), the log2 fold change is reported as 0.288 (active).
NDUFA12 (UniProt Q9UI09) was tested, and the log2 fold change was -0.043.
For NBN (UniProt O60934), the log2 fold change was -0.028.
For NIBAN1 (UniProt Q9BZQ8), the log2 fold change was 0.084.
OXSR1 (UniProt O95747) gave a log2 fold change of 0.045.
For NFYC (UniProt Q13952), the log2 fold change was -0.09.
For NAPG (UniProt Q99747), the log2 fold change was -0.012.
NUP210 (UniProt Q8TEM1) gave a log2 fold change of -0.069.
MRPS24 (UniProt Q96EL2) was tested, and the log2 fold change was -0.086.
For NMT1 (UniProt P30419), the log2 fold change was 0.017.
With NUP205 (UniProt Q92621) the log2 fold change was -0.027.
Work on MRPL46 (UniProt Q9H2W6) yielded a log2 fold change of 0.029.
With MON1B (UniProt Q7L1V2) the log2 fold change was 0.095.
Target NFX1 (UniProt Q12986) has a log2 fold change of 0.178.
For MRPS16 (UniProt Q9Y3D3), the log2 fold change was -0.008.

The targets below were run with CC(C)(O)CC(=O)NCCn1ccc2ncnc(Nc3ccc(Oc4cccc(C(F)(F)F)c4)c(Cl)c3)c21 in the same assay as above.
Method in brief: as §1
For NDUFA6 (UniProt P56556), the log2 fold change was -0.214.
Target MORF4L2 (UniProt Q15014) has a log2 fold change of 0.039.
With NOL7 (UniProt Q9UMY1) the log2 fold change was 0.043.
For NELFA (UniProt Q9H3P2), the log2 fold change was -0.286.
With NHLRC2 (UniProt Q8NBF2) the log2 fold change was -0.026.
MRPS25 (UniProt P82663) gave a log2 fold change of 0.074.
Target MINK1 (UniProt Q8N4C8) has a log2 fold change of 0.053.
For OSBPL8 (UniProt Q9BZF1), the log2 fold change was -0.019.
NDUFA9 (UniProt Q16795) showed a log2 fold change of -0.211.
Target NTMT1 (UniProt Q9BV86) has a log2 fold change of -0.053.
Target NFATC3 (UniProt Q12968) has a log2 fold change of -0.105.
Target NAA11 (UniProt Q9BSU3) has a log2 fold change of -0.042.
NUDT1 (UniProt P36639) gave a log2 fold change of -0.263.
MRPS18B (UniProt Q9Y676) gave a log2 fold change of -0.025.
Work on NOP56 (UniProt O00567) yielded a log2 fold change of 0.108.
Work on MRPS15 (UniProt P82914) yielded a log2 fold change of -0.12.
With MXRA7 (UniProt P84157) the log2 fold change was 0.116.
NPC1 (UniProt O15118) was tested, and the log2 fold change was 0.028.
NUCKS1 (UniProt Q9H1E3) was tested, and the log2 fold change was 0.018.
Target NCAPG (UniProt Q9BPX3) has a log2 fold change of -0.126.
For NDUFB7 (UniProt P17568), the log2 fold change was -0.034.
In the case of NACC1 (UniProt Q96RE7), the log2 fold change is reported as -0.058.
Target NDUFS8 (UniProt O00217) has a log2 fold change of -0.099.
NCL (UniProt P19338) gave a log2 fold change of 0.119.
For NOB1 (UniProt Q9ULX3), the log2 fold change was -0.033.
For NDUFA12 (UniProt Q9UI09), the log2 fold change was -0.128.
With NBN (UniProt O60934) the log2 fold change was -0.062.
With NIBAN1 (UniProt Q9BZQ8) the log2 fold change was -0.07.
OXSR1 (UniProt O95747) was tested, and the log2 fold change was -0.115.
NFYC (UniProt Q13952) was tested, and the log2 fold change was -0.046.
NAPG (UniProt Q99747) gave a log2 fold change of -0.069.
In the case of NUP210 (UniProt Q8TEM1), the log2 fold change is reported as -0.176.
Target MRPS24 (UniProt Q96EL2) has a log2 fold change of -0.094.
NMT1 (UniProt P30419) was tested, and the log2 fold change was -0.047.
In the case of NUP205 (UniProt Q92621), the log2 fold change is reported as 0.032.
For MRPL46 (UniProt Q9H2W6), the log2 fold change was -0.008.
Work on MON1B (UniProt Q7L1V2) yielded a log2 fold change of -0.006.
With NFX1 (UniProt Q12986) the log2 fold change was 0.099.
With MRPS16 (UniProt Q9Y3D3) the log2 fold change was -0.034.
